28 molecules from PubChem BioAssay (NCI) can be followed below.

Holding throughout (assay): NCI-60 one-dose screen, 48 h (100 = growth as untreated, 0 = no growth, -100 = all killed)
Details in all cases: 10 µM unless noted

Test [1] has as its system NCI/ADR-RES ovarian.
For test [2], the system named is T-47D breast.
Test [3] relates to BT-549 breast.
The subject of test [4] is MDA-MB-435 melanoma.
For test [5], the system named is SW-620 colon.
For test [6], the system named is MCF7 breast.
The test system of test [7] is HCT-116 colon.
Test [8] relates to HCC-2998 colon.
Test [9] relates to KM12 colon.

This is part of a sample that, as a whole, favours compounds with a hit. Of some 83,000 tested, about 20% had one in any assay.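 Single-dose data. Exposure time 48 hours. Values below 10 considered active.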 A number with no mark means an inactive call. Calls of active or inactive are those of the source.

As for `C/C(=C\c1ccn(-c2ccc(N)c(F)c2)n1)[C@@H]1C[C@@H]2O[C@]2(C)CCC[C@H](C)[C@H](O)[C@@H](C)C(=O)C(C)(C)[C@@H](O)CC(=O)O1`, the growth in test [1] is -3.5% (active); in test [2], 38.5%; in test [3] it was 12.2%; in test [4], -41.1% (active); in [5] it was 44.7%; in test [6], 16.3%. The growth in test [7] is 10.7%; in [8], 4.73% (active); in test [9] it was 12.5%.
`O=[N+]([O-])/C=C\c1ccc(Cl)c(Cl)c1`: the growth is 101% in test [1]; 38.3% in test [2]; 4.99% (active) in test [3]; -26.3% (active) in test [4]; -6.79% (active) in test [5]; -32.4% (active) in test [6]. Further, the growth in test [7] was -52.8% (active); in [8], 64.1%; in [9], 43.6%.
For `Cn1cc(-c2csc(-c3cn(CCCCN4CCCCC4)c4ccc(F)cc34)n2)c2cccnc21`, the growth in [1] was 81.7%; in test [2], 81.5%; in [3], 81.1%; in test [4], -91.1% (active); in [5], -69.9% (active); in test [6] it was -55.9% (active). Further, the growth was 94.9% in test [7], 96.5% in [8] and 82.5% in test [9].
Consider `COc1ccc(C/C(C)=C(\c2ccc(OCCN3CCOCC3)cc2)c2ccc(OC(=O)Cc3ccccc3)cc2)cc1`, for which the growth in test [1] was 5.39% (active); in test [2], -48.5% (active); in [3], -70.4% (active); in test [4], -58.9% (active); in test [5], -63% (active); in [6], -53.1% (active). The growth in test [7] is -89.7% (active); in test [8], -64.3% (active); in test [9] it was -35.2% (active).
Take `COC(=O)[C@@H](C)C[C@H](Cc1ccccc1)NC(=O)c1nc([C@@H](C[C@H](C(C)C)N(C)C(=O)[C@@H](NC(=O)[C@H]2CC(=O)CCN2C)C(C)C)OC(C)=O)sc1C(C)C`: the growth was 54.3% in test [1]; 82.9% in test [2]; -10.6% (active) in test [3]; -43.4% (active) in [4]; 24.2% in [5]; 24.6% in test [6]. Besides, the growth in [7] is 5.82% (active); in [8], 24.6%; in test [9], 6.01% (active).
Consider `CCOC(=S)S[C@H]1C[C@@H]2[C@H](CC[C@]3(C)C(=O)CC[C@@H]23)[C@@]2(C)CCC(=O)C=C12`, for which the growth is 102% in test [1]; 108% in test [2]; 105% in [3]; 101% in [4]; 105% in test [5]; 90.6% in test [6]. For the same molecule, the growth in [7] is 104%; in test [8], 106%; in [9] it was 101%.
For `CCCCCN(CCCCC)CC(O)c1cc(Cl)ccc1OC` (configuration not stated), the growth was 32.4% in [1]; 35% in [2]; 79.8% in test [3]; 42.8% in test [4]; 25% in test [5]; 15.8% in [6]. Also, the growth was 4.09% (active) in [7], 17.2% in test [8] and 29.8% in test [9].
On to `Clc1cc(N2CC2)nc(N2CC2)n1`, for which the growth in test [1] is 71.7%; in test [2], 87.3%; in [3], 71.8%; in test [4], 93.7%; in [5], 61.6%; in test [6] it was 34.2%. Moreover, the growth in test [7] is 64.9%; in test [8] it was 78.2%; in test [9], 97.3%.
For `CC(=O)O[C@H]1C(=O)[C@@]2(C)[C@H]([C@H](OC(=O)c3ccccc3)[C@]3(O)C[C@H](OC(=O)[C@H](OC(=O)OC[C@@H]4COC(C)(C)O4)[C@@H](NC(=O)c4ccccc4)c4ccccc4)C(C)=C1C3(C)C)[C@]1(OC(C)=O)CO[C@@H]1C[C@@H]2O`, the growth in [1] is 80.9%; in [2] it was 25.5%; in test [3], 12.5%; in [4], -77.7% (active); in test [5], 26.5%; in [6], 11%. For the same molecule, the growth in test [7] is 5.09% (active); in test [8], -4.98% (active); in test [9], 10.7%.
In the case of `O=C([O][Hg][CH2]C1OCCOC1[CH2][Hg][O]C(=O)c1ccccc1)c1ccccc1` (configuration not stated), the growth in test [1] was 28.7%; in test [2] it was -64.1% (active); in test [3], 75.5%; in [4], 93.6%; in [5] it was -82.4% (active); in test [6] it was -31.7% (active). For the same molecule, the results for the growth in test [7], in test [8] and in [9] were -95.2% (active), 108% and 107%, respectively.
As to `CCCCC1(CCC)C(=O)NC(=S)NC1=O`, the growth in test [1] is 102%; in test [2], 92.3%; in [3], 107%; in test [4], 116%; in test [5] it was 109%; in test [6], 95.7%. Moreover, the growth was 99.2% in test [7], 106% in test [8] and 109% in test [9].
Consider `O=C(O)C1C(C(=O)O)C2(Cl)C(Cl)=C(Cl)C1(Cl)C2(Cl)Cl.[Hg]` (configuration not stated), for which the growth in [1] is 102%; in test [2], 58%; in [3], 88.1%; in test [4], 99.7%; in test [5], 86.7%; in test [6], 52.2%. Also, the growth in [7] is 90.4%; in test [8] it was 116%; in test [9], 96.7%.
For `Fc1ccc(N2COOC3(OOC2)C2CC4CC(C2)CC3C4)cc1`, the growth in test [1] was 53.2%; in test [2], 75.7%; in test [3], 95.4%; in test [4], 94.4%; in test [5], 109%; in [6] it was 76.1%. Moreover, the growth is 90.9% in test [7], 106% in [8] and 82.7% in test [9].
Consider `CCCCNC(c1ccc(Cl)cc1)C(O)c1ccc(Cl)cc1` (configuration not stated), for which the growth in test [1] was 40.9%; in test [2], 46.4%; in [3], 80.6%; in test [4] it was 21.4%; in [5] it was 2.85% (active); in test [6] it was 3.13% (active). Also, the growth in test [7] was 5.84% (active); in test [8], -55.7% (active); in test [9], 21.6%.
Consider `N#C[Se]Cc1cc(-c2ccccc2)n(-c2ccc(S(N)(=O)=O)cc2)n1`, for which the growth was 35.4% in test [1]; -1.52% (active) in test [2]; -34.6% (active) in test [3]; -28.8% (active) in test [4]; -18.4% (active) in [5]; -26.1% (active) in test [6]. The growth was -59.4% (active) in test [7], 25.1% in test [8] and -78.9% (active) in [9].
Turning to `CCOC(=O)[C@@H](C)C[C@H](Cc1ccccc1)NC(=O)c1csc([C@@H](C[C@H](C(C)C)N(C)C(=O)[C@H](CC)NC(=O)[C@H]2CCCCN2C)OC(C)=O)n1`, the growth in test [1] was 7.74% (active); in test [2] it was 53.1%; in test [3], -18.9% (active); in [4], -35.7% (active); in test [5], 30.3%; in test [6], 18.8%. The growth in test [7] is -7.81% (active); in test [8] it was 3.85% (active); in test [9] it was 4.85% (active).
As to `COC(=O)CC[C@H](Cc1ccccc1)NC(=O)c1csc([C@@H](C[C@H](C(C)C)N(C)C(=O)[C@@H](NC(=O)[C@H]2CCCCN2C)C(C)C)OC(C)=O)n1`, the growth in [1] is 30.4%; in test [2], 77.8%; in test [3] it was -22.4% (active); in [4] it was 1.58% (active); in [5], 35.8%; in test [6], 17.1%. For the same molecule, the growth in [7] is 20.8%; in [8] it was 42.4%; in [9], 24.8%.
As for `CC1CCCC(C[N+](C)(C)C)C1=O` (configuration not stated), the growth in test [1] was 107%; in [2] it was 84.5%; in [3], 125%; in test [4], 106%; in test [5], 109%; in [6], 103%. In addition, the growth is 109% in [7], 102% in test [8] and 109% in [9].
As to `c1ccc(Nc2nc(-c3ccccc3)c[se]2)cc1`, the growth was 97.3% in test [1]; 6.3% (active) in test [2]; 87.4% in test [3]; 104% in test [4]; 98.8% in [5]; 61% in test [6]. The growth is 86.3% in test [7], 86.5% in test [8] and 71.8% in [9].
Turning to `O=C(c1cccc(O)c1O)c1cn(Cc2ccc(F)cc2)c2cccc(O)c12`, the growth in test [1] is 19.3%; in test [2] it was 34.5%; in test [3] it was 41.4%; in [4], 14.2%; in test [5] it was 37.1%; in [6] it was 26.9%. Further, the growth in test [7] is 30.7%; in test [8] it was 35.6%; in test [9], 44.1%.
Turning to `CCC[CH2][Sn]([CH2]CCC)([CH2]CCC)[O]c1ccc(Cl)cc1Cl`, the growth is -84.6% (active) in test [1]; -84% (active) in test [2]; -81.7% (active) in [3]; -60.7% (active) in test [4]; -92.9% (active) in test [5]; -93% (active) in [6]. The growth in [7] was -79.9% (active); in test [8] it was -95.4% (active); in test [9], -94.2% (active).
For `COc1cc(C=C2c3ccccc3C(=O)c3ccccc32)ccc1OCCCCOc1cc2c(cc1OC)C(=O)N1CCCC1C=N2` (configuration not stated), the growth was 6.1% (active) in [1]; -30% (active) in test [2]; -40.2% (active) in test [3]; -57.6% (active) in test [4]; -84.4% (active) in test [5]; -77.1% (active) in test [6]. In addition, the results for the growth in test [7], in test [8] and in test [9] were -85.3% (active), -94.4% (active) and -85.7% (active), respectively.
Turning to `Cc1cc(N(CCCl)CCCl)ccc1C=Nc1ccc(-c2csc(Cc3ccccc3)n2)cc1`, the growth is 61.6% in test [1]; 45.3% in [2]; 69% in test [3]; 78.3% in [4]; 83.2% in test [5]; 44.5% in test [6]. The values for the growth in test [7], in test [8] and in test [9] were 77%, 71.7% and 89.8%, respectively.
On to `O=C1C2C(C(=O)[N]1[Hg][c]1ccccc1)C1(Cl)C(Cl)=C(Cl)C2(Cl)C1(Cl)Cl` (configuration not stated), for which the growth in test [1] was 40.6%; in [2] it was -36.9% (active); in [3], -89% (active); in test [4] it was -78% (active); in test [5], -78.4% (active); in test [6], -55.3% (active). The growth in test [7] was -77.7% (active); in test [8], 11.7%; in test [9], 74.6%.
Turning to `COc1ccc(C(O)(C(=O)O)c2ccc(OC)cc2)cc1`, the growth is 97.8% in test [1]; 76.4% in test [2]; 106% in test [3]; 102% in [4]; 95.2% in test [5]; 88.6% in [6]. Besides, the results for the growth in test [7], in test [8] and in test [9] were 83.2%, 90.6% and 87.7%, respectively.
Consider `CCn1nccc1NC(=O)C(=O)c1cn(Cc2ccc(F)cc2)c2cccc(OC)c12`, for which the growth is 90.2% in test [1]; 80.5% in [2]; 86.1% in test [3]; 104% in test [4]; 93.3% in [5]; 97.3% in test [6]. Further, the growth was 51.1% in [7], 102% in test [8] and 97.2% in [9].
Turning to `COc1ccc(/C=C\c2cc(OC)c(OC)c(OC)c2)c(NS(=O)(=O)c2ccc(C)cc2)c1O`, the growth is 7.57% (active) in [1]; 96.4% in test [2]; 30.6% in [3]; -33.1% (active) in [4]; 24.9% in [5]; 14.3% in [6]. Further, the values for the growth in test [7], in [8] and in [9] were 8.54% (active), 18.7% and 3.96% (active), respectively.
With `C[S+]1C=Cc2ccccc2C1c1ccc(Cl)cc1` (configuration not stated), the growth in test [1] is 101%; in test [2] it was 89.9%; in test [3], 85.6%; in [4] it was 75%; in [5], 112%; in [6], 84.5%. Also, the figures for the growth in [7], in test [8] and in test [9] were 81.6%, 103% and 1.91% (active), respectively.
